Experimental findings from PubChem BioAssay (NCI) are described below.

About 83,000 compounds went through this panel and 20% of them were active in at least one assay; those are over-represented in the sample as a whole.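 For each line, cells grew in 96-well plates with the test compound present at a single concentration for 48 hours.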 Values without a mark were called inactive. The source made the active and inactive calls. The calls were made as follows: active = growth percent below 10; inactive = the rest.

What all share (assay): NCI-60 one-dose screen, 48 h (100 = growth as untreated, 0 = no growth, -100 = all killed)
One assay concerns SK-MEL-2 melanoma. The note with it: 10 µM.
The subject of the next assay is EKVX NSCLC. As to conditions: 10 µM.
A further assay concerns SN12C renal. The note with it: 10 µM.
The subject of a further assay is UO-31 renal. The note with it: 10 µM.
A further assay deals with TK-10 renal. The note with it: 10 µM unless noted.
A further assay relates to ACHN renal. The note with it: 10 µM.
The test system of the next assay is CAKI-1 renal. As to conditions: 10 µM.
The test system of the next assay is A498 renal. As to conditions: 10 µM.
Another assay deals with CCRF-CEM leukemia. As to conditions: 10 µM.
A further assay has as its system MOLT-4 leukemia. As to conditions: 10 µM.
The next assay deals with RPMI-8226 leukemia. As to conditions: 10 µM.
The next assay concerns OVCAR-8 ovarian. As to conditions: 10 µM.
For the next assay, the system named is OVCAR-5 ovarian. As to conditions: 10 µM.
For the next assay, the system named is OVCAR-4 ovarian. The note with it: 10 µM.
A further assay deals with IGROV1 ovarian. As to conditions: 10 µM.
A further assay deals with OVCAR-3 ovarian. As to conditions: 10 µM.
A further assay deals with HS 578T breast. As to conditions: 10 µM.
For another assay, the system named is NCI/ADR-RES ovarian. The note with it: 10 µM.
The test system of another assay is SR leukemia. The note with it: 10 µM.
The subject of a further assay is SK-OV-3 ovarian. The note with it: 10 µM.

For the molecule `Cc1cc(=O)cc(C)n1-c1ccccc1`, the growth with SK-MEL-2 melanoma was 104%; in the assay on EKVX NSCLC it was 107%; with SN12C renal, 89.3%; with UO-31 renal it was 90%; with TK-10 renal it was 96.3%; with ACHN renal, 102%. For the same molecule, the growth with CAKI-1 renal was 95%; in the assay with A498 renal it was 103%; with CCRF-CEM leukemia it was 92.4%; with MOLT-4 leukemia, 102%; in the assay on RPMI-8226 leukemia, 97.6%; with OVCAR-8 ovarian, 109%. Moreover, the growth in the assay with OVCAR-5 ovarian is 98.3%; in the assay with OVCAR-4 ovarian, 100%; in the assay on IGROV1 ovarian, 114%; in the assay on OVCAR-3 ovarian, 120%; with HS 578T breast, 113%; in the assay on NCI/ADR-RES ovarian it was 98.9%.
Turning to `Brc1cnc2ccccc2c1`, the growth was 100% in the assay on SK-MEL-2 melanoma; 103% in the assay on EKVX NSCLC; 98.4% with SN12C renal; 78.2% in the assay on UO-31 renal; 102% in the assay with TK-10 renal; 98.2% with ACHN renal. Further, the growth in the assay on CAKI-1 renal is 97.7%; in the assay on A498 renal it was 99%; in the assay with CCRF-CEM leukemia it was 108%; in the assay with MOLT-4 leukemia it was 101%; in the assay on SR leukemia, 103%; with OVCAR-8 ovarian, 104%. In addition, the growth in the assay on OVCAR-5 ovarian is 96.3%; with OVCAR-4 ovarian, 118%; with SK-OV-3 ovarian, 111%; with IGROV1 ovarian it was 107%; in the assay on OVCAR-3 ovarian, 99.7%; with NCI/ADR-RES ovarian, 102%.
For `OCc1ccc(-c2ccc(-c3ccc(CO)s3)o2)s1`, the growth with SK-MEL-2 melanoma is 79.7%; in the assay with EKVX NSCLC, 99.9%; in the assay on SN12C renal, 55.7%; with UO-31 renal, 41.4%; in the assay with TK-10 renal, -20.9% (active); with ACHN renal it was 63.7%. Moreover, the growth is -54.3% (active) in the assay on CAKI-1 renal; -89.1% (active) in the assay on A498 renal; 41.5% in the assay with CCRF-CEM leukemia; 33.1% in the assay on MOLT-4 leukemia; 60.8% with SR leukemia; -22.5% (active) in the assay on RPMI-8226 leukemia. Further, the growth in the assay on OVCAR-5 ovarian was 103%; with OVCAR-4 ovarian it was -22.4% (active); with IGROV1 ovarian it was -73% (active); with OVCAR-3 ovarian, -30.8% (active); in the assay on HS 578T breast it was 81.8%; in the assay on NCI/ADR-RES ovarian, 65.1%.
Consider `Cc1ccc(C(=O)N/N=C/c2ccc3c(c2)OCO3)cc1`, for which the growth in the assay with SK-MEL-2 melanoma was 90.4%; in the assay with EKVX NSCLC it was 101%; in the assay with SN12C renal, 96%; in the assay on UO-31 renal, 78.2%; in the assay with TK-10 renal, 98%; in the assay with ACHN renal, 94.3%. Moreover, the growth in the assay on CAKI-1 renal was 93.3%; in the assay on A498 renal, 96.6%; in the assay on CCRF-CEM leukemia, 84.8%; with SR leukemia, 78%; with RPMI-8226 leukemia, 94.3%; with OVCAR-8 ovarian, 102%. For the same molecule, the growth in the assay with OVCAR-5 ovarian was 103%; in the assay with OVCAR-4 ovarian, 99.5%; with IGROV1 ovarian, 105%; in the assay on OVCAR-3 ovarian, 116%; with HS 578T breast it was 115%; with NCI/ADR-RES ovarian it was 91.3%.
Consider `CC(=O)Nc1cccc(Cl)c1C`, for which the growth in the assay with SK-MEL-2 melanoma was 100%; with EKVX NSCLC it was 101%; in the assay with SN12C renal, 99.7%; in the assay with UO-31 renal, 85.3%; with TK-10 renal, 95.5%; with ACHN renal it was 106%. In addition, the growth with CAKI-1 renal was 97.7%; in the assay on A498 renal, 93.3%; in the assay with OVCAR-8 ovarian, 96.5%; with OVCAR-5 ovarian, 103%; with OVCAR-4 ovarian it was 109%; with SK-OV-3 ovarian, 101%. Besides, the growth in the assay on IGROV1 ovarian was 102%; with OVCAR-3 ovarian it was 102%; in the assay with HS 578T breast it was 92.9%; with NCI/ADR-RES ovarian, 104%.
As to `COC(=O)/C=C\C(=O)OC`, the growth was 114% with SK-MEL-2 melanoma; 122% with EKVX NSCLC; 102% in the assay with SN12C renal; 81.1% in the assay on UO-31 renal; 109% in the assay with TK-10 renal; 113% with ACHN renal. Moreover, the growth in the assay on CAKI-1 renal is 112%; in the assay with CCRF-CEM leukemia it was 110%; with MOLT-4 leukemia it was 87.8%; with SR leukemia, 103%; in the assay with RPMI-8226 leukemia, 114%; with OVCAR-8 ovarian, 108%. Besides, the growth in the assay with OVCAR-5 ovarian is 116%; with OVCAR-4 ovarian, 115%; in the assay on SK-OV-3 ovarian, 118%; with IGROV1 ovarian, 113%; in the assay on OVCAR-3 ovarian it was 119%; in the assay with HS 578T breast it was 113%. In addition, the growth in the assay on NCI/ADR-RES ovarian is 111%.
As to `C/C=C/CC(C)C(O)C1C(=O)NC(CC)C(=O)N(C)CC(=O)N(C)C(CC(C)C)C(=O)NC(C(C)C)C(=O)N(C)C(CC(C)C)C(=O)NC(C)C(=O)NC(C)C(=O)N(C)C(CC(C)C)C(=O)N(C)C(CC(C)C)C(=O)N(C)C(C(C)C)C(=O)N1C` (stereo not given), the growth was -36.5% (active) in the assay on SK-MEL-2 melanoma; 26.7% in the assay with EKVX NSCLC; 27.4% in the assay with SN12C renal; 24.1% in the assay on UO-31 renal; 31.3% with TK-10 renal; 16.8% in the assay with ACHN renal. In addition, the growth in the assay on CAKI-1 renal was 31%; in the assay with A498 renal, -5.73% (active); in the assay on MOLT-4 leukemia, -4.07% (active); in the assay on SR leukemia, -0.0306% (active); in the assay with OVCAR-8 ovarian, 38.1%; with OVCAR-5 ovarian, 32%. In addition, the growth is 29.9% with OVCAR-4 ovarian; 43.9% in the assay with IGROV1 ovarian; 17.4% with OVCAR-3 ovarian; 45.8% in the assay with HS 578T breast; 31.9% with NCI/ADR-RES ovarian.
Regarding `CC1=NN(c2ccccc2)C(=O)/C1=C\N1CC(=O)NC1=S`, the growth in the assay on SK-MEL-2 melanoma is 108%; with EKVX NSCLC, 105%; with SN12C renal it was 101%; with UO-31 renal it was 92%; in the assay on TK-10 renal, 122%; in the assay on ACHN renal, 98.8%. Besides, the growth in the assay on CAKI-1 renal is 98%; in the assay on A498 renal, 92.9%; in the assay on SR leukemia, 89.1%; in the assay on OVCAR-8 ovarian, 102%; in the assay with OVCAR-5 ovarian it was 119%; in the assay with OVCAR-4 ovarian it was 102%. The growth is 101% in the assay on SK-OV-3 ovarian, 106% in the assay on IGROV1 ovarian, 111% in the assay on OVCAR-3 ovarian and 103% in the assay with NCI/ADR-RES ovarian.
As for `CC1(C)N=C(N)N=C(N)N1c1ccc(Cl)cc1`, the growth was 71% with SK-MEL-2 melanoma; 48.4% in the assay on EKVX NSCLC; 41.4% in the assay with SN12C renal; 85.9% in the assay with UO-31 renal; 69.7% in the assay with TK-10 renal; 67.4% in the assay with ACHN renal. The growth was 99.9% in the assay with CAKI-1 renal; 120% with A498 renal; 53.6% in the assay on MOLT-4 leukemia; 52.7% in the assay with SR leukemia; 30.8% in the assay on OVCAR-8 ovarian; 55% with OVCAR-4 ovarian. In addition, the results for the growth in the assay on SK-OV-3 ovarian, in the assay on IGROV1 ovarian and with OVCAR-3 ovarian were 61%, 35.9% and 69.9%, respectively.
